Data taken from PubChem BioAssay AID1159580 (chemical genetic matrix, 2015).
Where “and” joins values, the source holds several entries; their conditions need not be identical. Equal values may be shown once. About 2,000 (36%) of roughly 5,500 compounds were called active. Roughly 18% stayed inconclusive and do not appear here. Cut-off read from the data, not from the text of the source: active = normalized growth mostly below about 0.91 (no sharp cut-off); inconclusive = no clear call, values can overlap the other calls; inactive = mostly above about 0.92. The list shows a part of the results.

Assay: chemical genetic growth profiling, strain panel (AID 1159580);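 note: tested at 20 µM; growth read once vehicle control cultures reached saturation at 30 °C; 1 = growth at the plate median or of vehicle wells; lower values mean less growth of the strain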
Conditions: growth OD

Measured: normalized growth

O=c1[nH]c2cc(Cl)c(Cl)cc2[nH]c1=O
active: S. cerevisiae deletion strains, locus YLR330W, strain CHS5, stronger effect = lower value 0.894
inactive: S. cerevisiae deletion strains, locus YJR075W, strain HOC1, stronger effect = lower value 1 and 1.01 | S. cerevisiae deletion strains, locus YKL009W, strain mrt4, stronger effect = lower value 1.02 | S. cerevisiae deletion strains, locus YKL068W, stronger effect = lower value 1.02 | S. cerevisiae deletion strains, locus YKL085W, strain MDH1 (second series), stronger effect = lower value 1.01 | S. cerevisiae deletion strains, locus YKL085W, strain MDH1, stronger effect = lower value 1.01 | S. cerevisiae deletion strains, locus YKL160W, strain elf1, stronger effect = lower value 0.988 | S. cerevisiae deletion strains, locus YKL190W, strain CNB1, stronger effect = lower value 1.01 | S. cerevisiae deletion strains, locus YKR001C, strain vps1, stronger effect = lower value 1.05 | S. cerevisiae deletion strains, locus YKR026C, strain gcn3, stronger effect = lower value 0.989 | S. cerevisiae deletion strains, locus YKR091W, strain srl3, stronger effect = lower value 0.987 | S. cerevisiae deletion strains, locus YLL001W, strain dnm1, stronger effect = lower value 0.992 | S. cerevisiae deletion strains, locus YLL026W, stronger effect = lower value 0.988 | S. cerevisiae deletion strains, locus YLL041C, strain sdh2, stronger effect = lower value 0.995 | S. cerevisiae deletion strains, locus YLR027C, strain aat2, stronger effect = lower value 0.957 | S. cerevisiae deletion strains, locus YLR039C, strain RIC1, stronger effect = lower value 1.04 | S. cerevisiae deletion strains, locus YLR058C, strain SHM2, stronger effect = lower value 1.01 | S. cerevisiae deletion strains, locus YLR102C, strain apc9, stronger effect = lower value 1.02 | S. cerevisiae deletion strains, locus YLR221C, strain rsa3, stronger effect = lower value 0.955 | S. cerevisiae deletion strains, locus YLR258W, strain gsy2, stronger effect = lower value 0.99 | S. cerevisiae deletion strains, locus YLR262C, strain YPT6 (second series), stronger effect = lower value 0.989 | S. cerevisiae deletion strains, locus YLR262C, strain YPT6, stronger effect = lower value 1.04 | S. cerevisiae deletion strains, locus YLR268W, strain sec22, stronger effect = lower value 1.03 | S. cerevisiae deletion strains, locus YLR320W, strain mms22, stronger effect = lower value 0.963 | S. cerevisiae deletion strains, locus YLR342W, strain FKS1 (second series), stronger effect = lower value 0.99 | S. cerevisiae deletion strains, locus YLR342W, strain FKS1, stronger effect = lower value 0.988 | S. cerevisiae deletion strains, locus YLR357W, strain rsc2, stronger effect = lower value 0.984 | S. cerevisiae deletion strains, locus YLR370C, strain arc18, stronger effect = lower value 0.995 | S. cerevisiae deletion strains, locus YLR371W, strain rom2, stronger effect = lower value 1.03 | S. cerevisiae deletion strains, locus YLR384C, strain iki3, stronger effect = lower value 1.01 | S. cerevisiae deletion strains, locus YLR418C, strain cdc73, stronger effect = lower value 1.07 | S. cerevisiae deletion strains, locus YML016C, strain PPZ1, stronger effect = lower value 1.01 | S. cerevisiae deletion strains, locus YML032C, strain rad52, stronger effect = lower value 1.04 | S. cerevisiae deletion strains, locus YML120C, strain ndi1, stronger effect = lower value 1.02 | S. cerevisiae deletion strains, locus YML124C, strain tub3, stronger effect = lower value 1.02 | S. cerevisiae deletion strains, locus YMR058W, strain fet3, stronger effect = lower value 0.994 | S. cerevisiae deletion strains, locus YMR078C, strain ctf18, stronger effect = lower value 1.03 | S. cerevisiae deletion strains, locus YMR125W, strain sto1, stronger effect = lower value 0.994 | S. cerevisiae deletion strains, locus YMR129W, stronger effect = lower value 1.01 | S. cerevisiae deletion strains, locus YMR205C, strain PFK2, stronger effect = lower value 0.974 | S. cerevisiae deletion strains, locus YMR223W, strain ubp8, stronger effect = lower value 1.03 | S. cerevisiae deletion strains, locus YMR231W, strain pep5, stronger effect = lower value 0.996 | S. cerevisiae deletion strains, locus YMR263W, strain SAP30, stronger effect = lower value 1 | S. cerevisiae deletion strains, locus YMR307W, strain GAS1, stronger effect = lower value 1.03 and 1.01 | S. cerevisiae deletion strains, locus YNL067W, strain RPL9B, stronger effect = lower value 1.01 | S. cerevisiae deletion strains, locus YNL071W, strain lat1, stronger effect = lower value 0.999 | S. cerevisiae deletion strains, locus YNL128W, strain TEP1, stronger effect = lower value 1.02 | S. cerevisiae deletion strains, locus YNL153C, strain GIM3, stronger effect = lower value 1.01 | S. cerevisiae deletion strains, locus YNL175C, strain NOP13, stronger effect = lower value 0.996 | S. cerevisiae deletion strains, locus YNL197C, strain WHI3, stronger effect = lower value 0.975 | S. cerevisiae deletion strains, locus YNL209W, strain ssb2, stronger effect = lower value 1 | S. cerevisiae deletion strains, locus YNL224C, strain SQS1, stronger effect = lower value 1 | S. cerevisiae deletion strains, locus YNL233W, strain BNI4, stronger effect = lower value 1 | S. cerevisiae deletion strains, locus YNL248C, strain rpa49, stronger effect = lower value 1.01 | S. cerevisiae deletion strains, locus YNL250W, strain rad50, stronger effect = lower value 1.03 | S. cerevisiae deletion strains, locus YNL271C, strain bni1, stronger effect = lower value 1.04 | S. cerevisiae deletion strains, locus YNL298W, strain CLA4, stronger effect = lower value 1.03 | S. cerevisiae deletion strains, locus YNL307C, strain MCK1, stronger effect = lower value 1.04 | S. cerevisiae deletion strains, locus YNL322C, strain KRE1 (second series), stronger effect = lower value 0.985 | S. cerevisiae deletion strains, locus YNL322C, strain KRE1, stronger effect = lower value 1 | S. cerevisiae deletion strains, locus YNR049C, strain mso1, stronger effect = lower value 0.992 | S. cerevisiae deletion strains, locus YNR052C, strain pop2, stronger effect = lower value 1.03 | S. cerevisiae deletion strains, locus YOL006C, strain TOP1, stronger effect = lower value 1.05 | S. cerevisiae deletion strains, locus YOL012C, strain htz1 1.66 | S. cerevisiae deletion strains, locus YOL147C, strain pex11, stronger effect = lower value 1.03 | S. cerevisiae deletion strains, locus YOR001W, strain rrp6, stronger effect = lower value 0.959 | S. cerevisiae deletion strains, locus YOR061W, strain CKA2, stronger effect = lower value 1.02 | S. cerevisiae deletion strains, locus YOR069W, strain VPS5, stronger effect = lower value 1.01 | S. cerevisiae deletion strains, locus YOR070C, strain gyp1, stronger effect = lower value 0.97 | S. cerevisiae deletion strains, locus YOR080W, strain dia2, stronger effect = lower value 0.983 | S. cerevisiae deletion strains, locus YOR083W, strain WHI5 (second series), stronger effect = lower value 0.984 | S. cerevisiae deletion strains, locus YOR083W, strain WHI5, stronger effect = lower value 0.982 | S. cerevisiae deletion strains, locus YOR106W, strain vam3, stronger effect = lower value 1.01 | S. cerevisiae deletion strains, locus YOR136W, strain idh2, stronger effect = lower value 1.04 | S. cerevisiae deletion strains, locus YOR144C, strain elg1, stronger effect = lower value 1.02 | S. cerevisiae deletion strains, locus YOR184W, strain ser1, stronger effect = lower value 1.03 | S. cerevisiae deletion strains, locus YOR265W, strain rbl2, stronger effect = lower value 0.987 | S. cerevisiae deletion strains, locus YOR270C, strain vph1, stronger effect = lower value 0.96 | S. cerevisiae deletion strains, locus YOR290C, strain snf2, stronger effect = lower value 0.971 | S. cerevisiae deletion strains, locus YOR316C, strain cot1, stronger effect = lower value 1.02 | S. cerevisiae deletion strains, locus YPL051W, strain arl3, stronger effect = lower value 0.961 | S. cerevisiae deletion strains, locus YPL055C, strain LGE1, stronger effect = lower value 1.02 | S. cerevisiae deletion strains, locus YPL078C, strain atp4, stronger effect = lower value 0.997 | S. cerevisiae deletion strains, locus YPL106C, strain sse1, stronger effect = lower value 0.97 | S. cerevisiae deletion strains, locus YPL240C, strain hsp82, stronger effect = lower value 0.988 | S. cerevisiae deletion strains, locus YPL241C, strain CIN2, stronger effect = lower value 1.01 | S. cerevisiae deletion strains, locus YPR119W, strain clb2, stronger effect = lower value 1.03 | S. cerevisiae deletion strains, locus YPR141C, strain kar3, stronger effect = lower value 1.03 | S. cerevisiae deletion strains, locus YPR163C, strain tif3, stronger effect = lower value 1.04 | S. cerevisiae deletion strains, locus YPR167C, strain met16, stronger effect = lower value 1.02 | S. cerevisiae deletion strains, strain wtn01, stronger effect = lower value 1.02 | S. cerevisiae strains, strain wild type, stronger effect = lower value 1.01
